Test results taken from PubChem BioAssay AID1159580 (chemical genetic matrix, 2015).
Out of some 5,500 compounds screened, about 2,000 (36%) were called active. About 18% were inconclusive and are not listed. No stated cut-off is given here; in the data, active means normalized growth mostly below about 0.91 (no sharp cut-off); inconclusive means no clear call, values can overlap the other calls; inactive means mostly above about 0.92. The list shows a part of the results.

Assay: chemical genetic growth profiling, strain panel (AID 1159580);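 further: tested at 20 µM; growth read once vehicle control cultures reached saturation at 30 °C; 1 = growth at the plate median or of vehicle wells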
Conditions: growth OD

Measured: normalized growth

Nc1c(Br)cc(Br)cc1CNC1CCC(O)CC1 (stereo not given)
inactive: S. cerevisiae deletion strains, locus YJR066W, strain TOR1, stronger effect = lower value 0.936 | S. cerevisiae deletion strains, locus YKL009W, strain mrt4, stronger effect = lower value 0.985 | S. cerevisiae deletion strains, locus YKL068W, stronger effect = lower value 0.997 | S. cerevisiae deletion strains, locus YKL085W, strain MDH1 (second series), stronger effect = lower value 1 | S. cerevisiae deletion strains, locus YKL085W, strain MDH1, stronger effect = lower value 1 | S. cerevisiae deletion strains, locus YKL160W, strain elf1, stronger effect = lower value 1 | S. cerevisiae deletion strains, locus YKL190W, strain CNB1, stronger effect = lower value 1.01 | S. cerevisiae deletion strains, locus YKR001C, strain vps1, stronger effect = lower value 0.994 | S. cerevisiae deletion strains, locus YKR026C, strain gcn3, stronger effect = lower value 1.01 | S. cerevisiae deletion strains, locus YKR091W, strain srl3, stronger effect = lower value 1.02 | S. cerevisiae deletion strains, locus YLL001W, strain dnm1, stronger effect = lower value 1.02 | S. cerevisiae deletion strains, locus YLL026W, stronger effect = lower value 1.01 | S. cerevisiae deletion strains, locus YLL041C, strain sdh2, stronger effect = lower value 0.993 | S. cerevisiae deletion strains, locus YLR027C, strain aat2, stronger effect = lower value 0.997 | S. cerevisiae deletion strains, locus YLR039C, strain RIC1, stronger effect = lower value 1.03 | S. cerevisiae deletion strains, locus YLR058C, strain SHM2, stronger effect = lower value 1 | S. cerevisiae deletion strains, locus YLR102C, strain apc9, stronger effect = lower value 1.01 | S. cerevisiae deletion strains, locus YLR113W, strain HOG1, stronger effect = lower value 1.07 | S. cerevisiae deletion strains, locus YLR221C, strain rsa3, stronger effect = lower value 1.01 | S. cerevisiae deletion strains, locus YLR258W, strain gsy2, stronger effect = lower value 1 | S. cerevisiae deletion strains, locus YLR262C, strain YPT6 (second series), stronger effect = lower value 0.974 | S. cerevisiae deletion strains, locus YLR262C, strain YPT6, stronger effect = lower value 1.04 | S. cerevisiae deletion strains, locus YLR268W, strain sec22, stronger effect = lower value 0.982 | S. cerevisiae deletion strains, locus YLR320W, strain mms22, stronger effect = lower value 1.03 | S. cerevisiae deletion strains, locus YLR330W, strain CHS5, stronger effect = lower value 1.01 | S. cerevisiae deletion strains, locus YLR342W, strain FKS1 (second series), stronger effect = lower value 1.01 | S. cerevisiae deletion strains, locus YLR342W, strain FKS1, stronger effect = lower value 1.02 | S. cerevisiae deletion strains, locus YLR357W, strain rsc2, stronger effect = lower value 1.03 | S. cerevisiae deletion strains, locus YLR370C, strain arc18, stronger effect = lower value 0.997 | S. cerevisiae deletion strains, locus YLR371W, strain rom2, stronger effect = lower value 1.01 | S. cerevisiae deletion strains, locus YLR384C, strain iki3, stronger effect = lower value 1.01 | S. cerevisiae deletion strains, locus YLR418C, strain cdc73, stronger effect = lower value 0.949 | S. cerevisiae deletion strains, locus YML016C, strain PPZ1, stronger effect = lower value 1 | S. cerevisiae deletion strains, locus YML032C, strain rad52, stronger effect = lower value 0.996 | S. cerevisiae deletion strains, locus YML120C, strain ndi1, stronger effect = lower value 1.05 | S. cerevisiae deletion strains, locus YML124C, strain tub3, stronger effect = lower value 0.996 | S. cerevisiae deletion strains, locus YMR058W, strain fet3, stronger effect = lower value 1.02 | S. cerevisiae deletion strains, locus YMR078C, strain ctf18, stronger effect = lower value 1.01 | S. cerevisiae deletion strains, locus YMR125W, strain sto1, stronger effect = lower value 1.01 | S. cerevisiae deletion strains, locus YMR129W, stronger effect = lower value 1.02 | S. cerevisiae deletion strains, locus YMR205C, strain PFK2, stronger effect = lower value 1 | S. cerevisiae deletion strains, locus YMR223W, strain ubp8, stronger effect = lower value 0.991 | S. cerevisiae deletion strains, locus YMR231W, strain pep5, stronger effect = lower value 1.02 | S. cerevisiae deletion strains, locus YMR307W, strain GAS1, stronger effect = lower value 1.12 | S. cerevisiae deletion strains, locus YNL067W, strain RPL9B, stronger effect = lower value 0.994 | S. cerevisiae deletion strains, locus YNL071W, strain lat1, stronger effect = lower value 1.01 | S. cerevisiae deletion strains, locus YNL128W, strain TEP1, stronger effect = lower value 1.02 | S. cerevisiae deletion strains, locus YNL153C, strain GIM3, stronger effect = lower value 0.99 | S. cerevisiae deletion strains, locus YNL183C, strain NPR1, stronger effect = lower value 0.981 | S. cerevisiae deletion strains, locus YNL209W, strain ssb2, stronger effect = lower value 1 | S. cerevisiae deletion strains, locus YNL233W, strain BNI4, stronger effect = lower value 0.991 | S. cerevisiae deletion strains, locus YNL248C, strain rpa49, stronger effect = lower value 1 | S. cerevisiae deletion strains, locus YNL250W, strain rad50, stronger effect = lower value 0.994 | S. cerevisiae deletion strains, locus YNL271C, strain bni1, stronger effect = lower value 1 | S. cerevisiae deletion strains, locus YNL298W, strain CLA4, stronger effect = lower value 1.03 | S. cerevisiae deletion strains, locus YNL307C, strain MCK1, stronger effect = lower value 1.01 | S. cerevisiae deletion strains, locus YNL322C, strain KRE1 (second series), stronger effect = lower value 1.02 | S. cerevisiae deletion strains, locus YNL322C, strain KRE1, stronger effect = lower value 1 | S. cerevisiae deletion strains, locus YNR049C, strain mso1, stronger effect = lower value 0.987 | S. cerevisiae deletion strains, locus YNR052C, strain pop2, stronger effect = lower value 1 | S. cerevisiae deletion strains, locus YOL006C, strain TOP1, stronger effect = lower value 0.95 | S. cerevisiae deletion strains, locus YOL012C, strain htz1 0.731 | S. cerevisiae deletion strains, locus YOL147C, strain pex11, stronger effect = lower value 0.998 | S. cerevisiae deletion strains, locus YOR001W, strain rrp6, stronger effect = lower value 0.996 | S. cerevisiae deletion strains, locus YOR061W, strain CKA2, stronger effect = lower value 1.01 | S. cerevisiae deletion strains, locus YOR069W, strain VPS5, stronger effect = lower value 1 | S. cerevisiae deletion strains, locus YOR070C, strain gyp1, stronger effect = lower value 1 | S. cerevisiae deletion strains, locus YOR080W, strain dia2, stronger effect = lower value 1.02 | S. cerevisiae deletion strains, locus YOR083W, strain WHI5, stronger effect = lower value 0.997 | S. cerevisiae deletion strains, locus YOR106W, strain vam3, stronger effect = lower value 1.02 | S. cerevisiae deletion strains, locus YOR136W, strain idh2, stronger effect = lower value 0.995 | S. cerevisiae deletion strains, locus YOR144C, strain elg1, stronger effect = lower value 0.994 | S. cerevisiae deletion strains, locus YOR184W, strain ser1, stronger effect = lower value 0.992 | S. cerevisiae deletion strains, locus YOR231W, strain MKK1, stronger effect = lower value 1.06 | S. cerevisiae deletion strains, locus YOR265W, strain rbl2, stronger effect = lower value 1.01 | S. cerevisiae deletion strains, locus YOR270C, strain vph1, stronger effect = lower value 1.01 | S. cerevisiae deletion strains, locus YOR290C, strain snf2, stronger effect = lower value 0.984 | S. cerevisiae deletion strains, locus YOR316C, strain cot1, stronger effect = lower value 1 | S. cerevisiae deletion strains, locus YPL051W, strain arl3, stronger effect = lower value 1.01 | S. cerevisiae deletion strains, locus YPL055C, strain LGE1, stronger effect = lower value 0.978 | S. cerevisiae deletion strains, locus YPL078C, strain atp4, stronger effect = lower value 0.999 | S. cerevisiae deletion strains, locus YPL106C, strain sse1, stronger effect = lower value 1.03 | S. cerevisiae deletion strains, locus YPL240C, strain hsp82, stronger effect = lower value 1.01 | S. cerevisiae deletion strains, locus YPL256C, strain CLN2, stronger effect = lower value 1.06 | S. cerevisiae deletion strains, locus YPR119W, strain clb2, stronger effect = lower value 1 | S. cerevisiae deletion strains, locus YPR141C, strain kar3, stronger effect = lower value 0.99 | S. cerevisiae deletion strains, locus YPR163C, strain tif3, stronger effect = lower value 1 | S. cerevisiae deletion strains, locus YPR167C, strain met16, stronger effect = lower value 0.998 | S. cerevisiae deletion strains, strain wtn01, stronger effect = lower value 1 | S. cerevisiae strains, strain wild type, stronger effect = lower value 1.01
